Compound activity from PubChem.
Many of the other results were omitted from the sample, so hits are more common in it than they were.
KDM5B inhibitor: blocks human KDM5B histone demethylase activity. Q9UGL1. KDM5B demethylase, FDH-coupled NADH fluorescence (FDH is formaldehyde dehydrogenase). Potency, µM (series often up to 57.7 µM), actives largely listed as inhibitors. 2.6% of 220,000 active; active = well fitted inhibition curve with a large enough effect; also: 0% is about no effect; nearly all actives have a fitted effect of over 70% in size
Target sequence (Q9UGL1 whole entry, looked up): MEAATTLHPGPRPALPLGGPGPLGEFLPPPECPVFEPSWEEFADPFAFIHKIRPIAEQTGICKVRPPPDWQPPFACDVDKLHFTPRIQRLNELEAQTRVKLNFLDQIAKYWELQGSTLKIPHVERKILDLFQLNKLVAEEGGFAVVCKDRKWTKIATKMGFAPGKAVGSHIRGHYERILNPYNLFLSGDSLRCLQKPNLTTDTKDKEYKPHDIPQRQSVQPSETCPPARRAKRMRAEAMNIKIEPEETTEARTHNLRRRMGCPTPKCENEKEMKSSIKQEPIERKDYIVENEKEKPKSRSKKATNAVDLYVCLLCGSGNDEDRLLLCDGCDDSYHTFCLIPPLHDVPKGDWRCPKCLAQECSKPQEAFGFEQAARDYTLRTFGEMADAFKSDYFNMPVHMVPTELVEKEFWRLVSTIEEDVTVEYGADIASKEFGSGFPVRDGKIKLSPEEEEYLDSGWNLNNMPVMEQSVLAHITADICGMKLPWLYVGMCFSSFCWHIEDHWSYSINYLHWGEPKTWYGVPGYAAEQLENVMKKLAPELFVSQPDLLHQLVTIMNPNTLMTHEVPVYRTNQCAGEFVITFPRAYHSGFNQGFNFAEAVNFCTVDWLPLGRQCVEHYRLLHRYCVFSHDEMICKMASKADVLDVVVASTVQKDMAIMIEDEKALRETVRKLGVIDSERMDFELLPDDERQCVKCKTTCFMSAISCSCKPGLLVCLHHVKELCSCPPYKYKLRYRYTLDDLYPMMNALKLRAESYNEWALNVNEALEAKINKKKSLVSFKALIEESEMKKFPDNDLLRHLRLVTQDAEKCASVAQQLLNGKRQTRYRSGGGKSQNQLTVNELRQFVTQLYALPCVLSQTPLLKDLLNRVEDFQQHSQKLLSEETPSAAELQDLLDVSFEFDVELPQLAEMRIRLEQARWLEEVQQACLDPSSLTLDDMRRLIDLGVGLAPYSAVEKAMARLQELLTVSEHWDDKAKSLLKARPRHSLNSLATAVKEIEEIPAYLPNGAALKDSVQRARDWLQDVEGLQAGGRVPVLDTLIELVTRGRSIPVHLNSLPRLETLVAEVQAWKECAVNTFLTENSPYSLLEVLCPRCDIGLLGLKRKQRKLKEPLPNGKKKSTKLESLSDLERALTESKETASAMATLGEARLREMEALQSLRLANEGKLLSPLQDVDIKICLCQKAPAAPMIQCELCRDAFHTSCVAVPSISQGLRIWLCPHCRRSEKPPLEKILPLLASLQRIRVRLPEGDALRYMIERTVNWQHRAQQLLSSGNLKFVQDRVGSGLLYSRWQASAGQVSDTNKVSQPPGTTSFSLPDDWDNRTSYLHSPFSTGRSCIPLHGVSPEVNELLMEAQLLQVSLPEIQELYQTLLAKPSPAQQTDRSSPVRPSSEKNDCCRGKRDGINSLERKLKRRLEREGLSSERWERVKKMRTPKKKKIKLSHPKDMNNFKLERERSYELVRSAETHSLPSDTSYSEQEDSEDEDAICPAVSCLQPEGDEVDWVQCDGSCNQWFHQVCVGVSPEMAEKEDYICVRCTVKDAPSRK
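Here, H3K4me3 peptide (12.5 µM in substrate mix) is demethylated by KDM5BΔAP, 200 nM final, after 10 min compound exposure. Formaldehyde product is coupled through FDH (0.25 U/mL in mix) to NADH fluorescence; 30-min ΔRFU feeds dose-response curves.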
Numbers without * were called inactive; i = inactive. Potency is read from the fitted curve at half-maximal effect.

SMILES	KDM5B inhibitor
CNCCN1C(=O)CC[C@H]2CN(C(=O)c3ccnc(NC)c3)CC[C@H]21	25µM*
CNC(=O)CCNc1c(-c2cccc(F)c2)nc2cnccn12	28µM*
COc1ccc(OC)c(NC(=O)c2cc(C3CC3)nc3c2c(C)nn3-c2ccc(C)cc2)c1	i
Cc1cc(/C=N/O)c(C)n1-c1ccncc1	i
COc1cccc(-c2cnc3n[nH]c(-c4ccc5c(c4)OCO5)c3n2)c1	i
c1ccc(-c2cc3c(cn2)CN(Cc2c[nH]c4ccccc24)CCN3)cc1	i
CC(C)(C)c1ccc(C(=O)NC(Nc2ccc(Br)cc2)C(Cl)(Cl)Cl)cc1 (centres undefined)	i
CC(NC(=O)Cn1c(=O)c2c(ncn2C2CCCC2)n(Cc2ccccc2)c1=O)c1cccs1 (centres undefined)	i
CN1C[C@@H](NC(=O)c2ccc(F)cc2)C[C@H]1c1nc(-c2ccc3c(c2)OCO3)no1	i
CCc1ccc(CN2CC3ON=C(C(=O)O)C3C2)cc1 (centres undefined)	112µM*
CCOc1ccc(NC(=O)Cn2c(Nc3cc(C)cc(C)c3)nc(C)cc2=O)cc1	i
Cc1ccc(NC(=O)C2=Cc3cc(Cl)ccc3OC=C2)cc1	i
COc1cc(-c2ccc(C(F)(F)F)cn2)cc2c1OCCNC2	25µM*
CN(C)C[C@@H]1CN(c2ccncn2)C[C@H]1NC(=O)C1CC=CCC1 (some centres undefined)	i
COc1ccc(CCNC(=O)CCn2ccn3nc4c(c3c2=O)CCCC4)cc1OC	i
Cc1ccc(-c2cc(C(=O)O)c3cc(C)cc(C)c3n2)c(C)c1	i
Cc1ccc2c(n1)N(C)[C@H](CO)CCN(Cc1cnc3ccccc3c1)C2	i
O=C(Cc1ccc(Cl)cc1)NC1CCN(c2cc(-c3ccccc3)[nH]n2)CC1	i
C[C@]1(CO)[C@H]2Cc3sc(NC(=O)c4ccnc(Cl)c4)nc3[C@@H](CC(=O)O)[C@]2(C)CC[C@H]1O	i
O=C(CSc1ccccc1Cl)NC(=O)C1CCCCC1	i
Cc1noc(C)c1-c1cc2cc(CO)oc2c(-c2ccc([S+](C)(=O)[O-])cc2)n1	35µM*
Cc1cnc(C(=O)N[C@@H]2CCC[C@@H]2C(=O)N2CCN(CC(C)C)CC2)cn1	i
Cc1ccc(C(=O)N2CCN(c3cc(-c4cccs4)[nH]n3)CC2)cc1C	i
Cc1cccc(C(=O)Nc2c(-c3ccccc3)nc3cc(C)ccn23)c1	i
Cc1ccc(NCc2cc3ccccc3[nH]c2=O)cc1C	i
SMILES	KDM5B inhibitor
CN(C)CCCOCC1(C)COc2ccc(C(=O)Nc3cccc(Cl)c3)cc2N1 (centres undefined)	32µM*
COC(=O)c1cc(-c2ccc(F)cc2)nc2onc(-c3ccco3)c12	i
COc1nccnc1NC1CCN(C(=O)COc2ccccc2C)CC1	32µM*
CCc1nc2c(=O)n(CC(=O)N3CCC(Cc4ccccc4)CC3)nc(C)c2s1	i
O=C(c1ccnc(-c2ccccc2-c2ccccc2)c1)N1CCCC1	i
CCC(C)c1ccc(NC(=O)COC(=O)c2cc(=O)c3ccccc3o2)cc1 (centres undefined)	i
O=C(c1cccc(Cl)c1)N1CCC2(CC1)OCC(C(=O)N1CCCC1)N2C(=O)c1cccc(F)c1 (centres undefined)	i
CCOC(=O)N1CCC(N2C(=O)c3ccc(C(=O)NCCOC)cc3C2=O)CC1	i
CN1CCC(NC(=O)CCc2ncc(-c3ccc(F)cc3)o2)CC1	i
O=C(NCc1ccccc1F)c1ccc2ccccc2n1	i
Cc1cc(C)c(C(=O)N[C@H](C2CCNCC2)C2CC(O)C2)c(C)c1 (some centres undefined)	i
O=C(Cc1ccccc1)N1CCC2(CNc3ccccc3[S+](=O)([O-])N2)C1 (centres undefined)	i
COc1ccc(OC)c([S+](=O)([O-])c2nnn3c2nc(N2CCC(F)CC2)c2ccccc23)c1	50µM*
Cc1csc(Nc2ccc3c(n2)CN(CCOc2ccccc2)C(=O)CO3)n1	i
O=C(NCc1ccc(F)cc1)c1cc2cc(Cl)ccc2[nH]1	i
O=C(O)COc1cccc(NS(=O)(=O)c2ccc(Br)cc2)c1	i
COc1ccc(-c2cc3nc4c(c(=O)n3[nH]2)CN(C(=O)c2ccncc2)CC4)cc1	i
N#Cc1ccc(Cc2cnc(NC(=O)c3ccsc3)s2)c(C(F)(F)F)c1	i
O=C(NCc1ccc(F)cc1)c1nc(-c2ccccc2)c2cnccn12	79µM*
Cc1noc(C)c1CCCNC(=O)c1ccc(N2CCC[C@H]2CO)nc1	i
COc1ccc(-c2ccc3nnc(CNC(=O)C(C)Oc4ccccc4)n3n2)cc1 (centres undefined)	32µM*
COc1ccc(C(CNC(=O)c2oc3ccccc3c2C)N2CCCCC2)cc1 (centres undefined)	i
COc1ccc(NC(=O)N2CCc3c(c4ccccc4n3C)C2)cc1	25µM*
O=C1CCC2(CCN(C/C=C/c3ccccc3)CC2)CN1CCCn1ccnc1	i
Cc1cccc(OCc2ccc(C(N)=O)cc2)c1	i
SMILES	KDM5B inhibitor
COc1ccc(OC)c(CCNC(=O)NCc2noc3ccccc23)c1	i
COC(=O)CNC(=O)c1nc(-c2ccccc2)c2ccccn12	i
O=C1CC(c2c[nH]c3ccccc23)c2c(c3ccccc3[nH]c2=O)O1 (centres undefined)	i
COc1ccc(CN2CCC3OCCN(Cc4ccccc4)C(=O)C3C2)cn1 (centres undefined)	i
CC(C)Oc1ccc(C(CC(=O)O)NC(=O)c2ccc(C(C)(C)C)cc2)cc1 (centres undefined)	i
COc1cccc(C2CNC(=O)c3nc(-c4ccc(C(=O)N(C)C)o4)[nH]c3C2)c1 (centres undefined)	28µM*
CC(=O)NCC(=O)N1CCCn2cc(-c3cccc(C#N)c3)nc21	i
COCCNC(=O)c1ccc2c(c1)N(C)C(CC(=O)N1CCCOCC1)CO2 (centres undefined)	32µM*
c1ccc(-c2nnc([C@H]3CCN(C4CCOCC4)C3)o2)cc1	i
O=C(COc1ccccc1)N1CCNc2cnc(Nc3cccc(F)c3)nc2C1	35µM*
Cc1noc2c(NC(C)C)cc(-c3cccs3)nc12	i
COc1cccc(-c2ccccc2NC(=O)C2CCN(CC(=O)O)CC2)c1	i
CCN1C(=O)C2(CCN(S(=O)(=O)Cc3ccccc3Cl)CC2)c2ccccc21	i
O=C(C1CCCCC1)N1CCN(C2CCN(Cc3cccnc3)C2=O)CC1 (centres undefined)	i
COc1ccccc1-c1cc2c(ccn2C)c(C(=O)NCc2c(C)cc(C)[nH]c2=O)n1	35µM*
COc1cccc(C2CC(=O)Nc3ccsc32)c1OC (centres undefined)	i
O=C(c1ccccc1)N1CCN(Cc2nnnn2C2CC2)CC1	i
COC(=O)c1ccc(COC(=O)/C=C/c2cccs2)o1	i
COc1ccc(-c2nnc([C@H]3CCN(S(C)(=O)=O)C3)o2)cc1	i
Cc1ccccc1-c1cc(=O)c2cc(NC(=O)c3cccs3)ccc2o1	i
CCC1Oc2ccc(NC(=O)C(CC)c3ccccc3)cc2CN(Cc2ccccc2)C1=O (centres undefined)	i
CC1(C)CCCC2(C)C1CCC1(C)OC(=O)CC12 (centres undefined)	i
CCc1ccc(C(=O)N2CCC(c3cc(-c4cccc(OC)c4)n[nH]3)CC2)cc1	i
Cc1noc(-c2nc(-c3cccc(Cl)c3)no2)n1	i
CC(=O)N(C1CC1)C1CCOC2(CCN(C(=O)c3ccc4nc[nH]c4c3)CC2)C1 (centres undefined)	i
